# MCF10A rerep: DNA re-replication induction in MCF 10a cells | Potency, µM (titrated, usually from 46.1 µM), without a hit: at the highest dose activity, positive = re-replication, most hits filed as activators | MCF 10A DNA re-replication, Hoechst nuclear intensity, 48 h | AID 624296 | 2.9% of 350,000 active; also: % of control where 0% means no effect; nearly all actives have a fitted effect of over 50% in size
# KB-V1 MDR tox: KB-V1 MDR subline cytotoxicity | KB-V1 MDR cells viability, CellTiter-Glo, 72 h | Potency, µM (titrated, usually from 46.1 µM), hits mostly cytotoxic | 3.4% of 400,000 active; also: % is scaled to controls: 0 for no effect and ±100 for the full control effect; nearly all actives have a fitted effect of over 60% in size
#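 Compound-treated KB-V1 multidrug-resistant cells, 72 h, 37 degrees C; viability by CellTiter-Glo. Fitted qHTS curves give the values.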
# SW480 rereplic: inducers of DNA re-replication in SW480 colon cancer cells; SW480 DNA re-replication, Hoechst DNA content imaging, 48 h; Potency, µM (top dose mostly 46.1 µM), inactives show at the highest dose re-replication activation, usual class: activators; 1.8% of 340,000 active; also: % of control where 0% means no effect; nearly all actives have a fitted effect of over 55% in size
#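 Quantitative HTS format with DMSO vehicle controls; 48 hr drug incubation at 37 C, then 40 min Hoechst staining and scanning imager measurement at 405 nm excitation.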
# KB-3-1 tox: KB-3-1 parental cell cytotoxicity. KB-3-1 viability, CellTiter-Glo ATP luminescence, 72 h. Potency, µM (titrated, usually from 46.1 µM), hits mostly cytotoxic. 1.4% of 400,000 active; also: % is scaled to controls: 0 for no effect and ±100 for the full control effect; nearly all actives have a fitted effect of over 60% in size
#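 Cytotoxicity in the drug-sensitive parental line KB-3-1 was scored as loss of CellTiter-Glo luminescence following 72 h incubation with compound. Values come from curve fitting of normalized concentration-response data.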
# HT1080 IDH1KD tx: HT-1080 IDH1 knockdown cell toxicity (counter line) | HT-1080 IDH1 knockdown viability, ATP luminescence, 48 h | Potency, µM (titrated, usually from 46.1 µM), for the others: at the highest dose activity, negative = toxicity, hits mostly cytotoxic | 2% of 360,000 active;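 also: 0% = DMSO wells and -100% = cell-free medium wells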
#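 Viability of IDH1-knockdown HT-1080 fibrosarcoma cells was assessed by CellTiter-Glo after 48 h at 37 °C with titrated compound; concentration-effect curves were classified by fit quality and response size.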
# HT1080NT lethal: kills 2HG-producing HT-1080-NT fibrosarcoma cells; HT-1080-NT fibrosarcoma viability, CellTiter-Glo ATP luminescence, 48 h; Potency, µM (titrated, usually from 46.1 µM), for inactives: top-dose activity, negative = less viability, usual class: cytotoxic; 1.6% of 360,000 active;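 also: NT is the 2HG producing partner of a matched IDH1 knockdown line; 0% = DMSO-treated cells and -100% = media-only wells without cells; nearly all actives have a fitted effect of over 55% in size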
#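 Read-out is CellTiter-Glo luminescence after 10 minutes at room temperature, following 48 hours' compound treatment of HT-1080-NT cells (750 cells/well, RPMI, 5% FBS, 37 degrees C).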
# Numbers without * were called inactive; i = inactive; ? = inconclusive; . = not tested or not shown; ! = not active in a repeat; [ ] = dose if it differs, or a comment. The list is not random: actives were taken first. Their share in the collection is about 8%. Calls follow the shape of the dose curve; as a rule, active = well fitted curve in the direction sought with a large enough effect; inconclusive = small, poorly fitted or top-dose-only effect, or another doubt; inactive = no such curve, though single readings can be large; an effect the other way counts as inactive or inconclusive. Potency is read from the fitted curve at half-maximal effect.
SMILES,MCF10A rerep,KB-V1 MDR tox,SW480 rereplic,KB-3-1 tox,HT1080 IDH1KD tx,HT1080NT lethal
Cc1cccc(C)c1NC(=O)CN(C)C(=O)c1cccc(S(=O)(=O)N2CCN(c3ccccc3)CC2)c1,-0.2%,i,7.2%,i,-16.6%,-5.3%
CCCCc1oc2ccccc2c1C(=O)c1cc(I)c(OCCN(CC)CC)c(I)c1,9.2µM*!,i,23.1µM*!,i,?,?
CC(Sc1nnnn1C)C(=O)NC1CCCc2ccccc21 (stereo not given),-0.3%,i,-8.6%,i,11.8%,14.4%
Cc1ccc(S(=O)(=O)Nc2ccc(O)c3cccnc23)cc1,?,i,23.1µM*,i,?,-14.4%
O=S(=O)(Nc1ccc(Br)cc1)c1cccc(NS(=O)(=O)c2cccs2)c1,7.31µM*,i,-6.4%,i,-11.0%,-1.2%
N#C/C(=C\c1c[nH]c2ccccc12)C(=O)Nc1ncc(Cc2ccc(Cl)cc2Cl)s1,3.26µM*,?,?,i,?,?
COc1ccc(-c2cc(=O)c3ccccc3o2)cc1,0.7%,i,-6.3%,i,-10.0%,-12.2%
c1ccc(-c2nc(-c3nccc4ccccc34)oc2-c2ccccc2)cc1,?,i,7.31µM*,i,9.1%,-0.1%
N/C(Cc1cccc2ccccc12)=N\OC(=O)c1ccccc1F,-0.4%,.,-3.1%,.,-13.9%,0.2%
Cc1cc(C)cc(-n2ncc3c2CCCC3NC(=O)CN2CCCC2=O)c1 (stereo not given),7.6%,i,-7.5%,?,-2.0%,3.9%
O=C(CCN1C(=O)NC2(CCCC2)C1=O)Nc1ccc(-c2nc3ccccc3s2)cc1,23.1µM*,i,16.4µM*,i,15.0%,12.9%
CCOC(=O)/C=C/S(=O)(=O)c1ccc(NC(C)=O)cc1,2.31µM*,i,2.59µM*,14.6µM*,?,?
CC(=O)c1ccc(S(=O)(=O)N2CCN(C(=O)c3cccc(S(=O)(=O)N4CC(C)OC(C)C4)c3)CC2)cc1 (stereo not given),-2.7%,?,-9.3%,i,1.5%,8.5%
CC(C)N(Cc1nccn1C)C(=O)c1cc(COc2ccc(F)cc2Cl)on1,22.0%,.,1.5%,.,-3.5%,-1.6%
COCC(C)NC(=O)C1=CC(c2ccc3c(c2)OCO3)=NS(=O)(=O)N1C (stereo not given),.,i,.,i,.,.
Cc1nc(N)c(C#N)c(-c2cccnc2)c1-c1ccccc1,26.1%,i,-5.5%,i,-8.1%,-1.2%
COc1cccc(C2=NOC(C(=O)N3CCN(Cc4ccccc4)CC3)C2)c1OC (stereo not given),0.5%,5.8µM*,2.8%,i,0.8%,0.4%
O=C(Cc1ccc([N+](=O)[O-])cc1)NCC1CCCO1 (stereo not given),-0.8%,i,0.1%,i,2.1%,-1.9%
O=S(=O)(NCCCCNS(=O)(=O)c1cccc2cccnc12)c1cccc2cccnc12,.,i,.,i,.,.
CCOC(=O)c1cnc2ccc(OCC)cc2c1NCc1ccccc1,20.6µM*,1.84µM*,-2.3%,?,?,-11.8%
c1ccc(-n2ncc3c(NCc4ccc5c(c4)OCO5)ncnc32)cc1,?,20.6µM*,1.5%,i,?,?
COc1ccccc1CNC(=O)Nc1nc(C(N)CCc2ccccc2)cs1 (stereo not given),.,i,.,?,18.4µM*,?
CSc1ccc(/C=C2\C=Cc3ccccc32)cc1,.,i,.,i,.,.
O=C(Nc1cccc(Cl)c1Cl)C1CCN(C(=O)c2cccs2)CC1,-20.9%,i,-4.9%,i,11.3%,16.7%
N=c1n(Cc2ccccc2)c2ccccc2n1CC(O)COc1ccccc1 (stereo not given),25.9µM*,20.6µM*,?,20.6µM*,?,?
SMILES,MCF10A rerep,KB-V1 MDR tox,SW480 rereplic,KB-3-1 tox,HT1080 IDH1KD tx,HT1080NT lethal
CN(C)c1ccc(C(CNC(=O)c2ccccc2)N2CCc3ccccc32)cc1 (stereo not given),.,i,.,i,.,.
CC(=O)Nc1cccc(NC(=O)C2CCCN2C(=O)Nc2cccc(C)c2)c1 (stereo not given),9.2µM*,i,-15.5%,i,7.9%,0.0%
Cc1ccc(C(=O)C2Oc3ccccc3C3CC(c4ccc(C)cc4)=NN23)cc1 (stereo not given),9.6%,20.6µM*,1.2%,i,9.3%,7.8%
Cn1cc(C(=O)c2ccc(Cl)cc2)cc1-c1nc2ccccc2n1C,?,13µM*,6.6%,i,?,?
COC(=O)CCSc1nc2sc3c(c2c(=O)n1Cc1ccccc1)CCC(C(C)(C)C)C3 (stereo not given),.,i,.,i,.,.
CC(=O)Oc1ccc(C(=C2CCCCC2)c2ccc(OC(C)=O)cc2)cc1,1.1%,.,0.6%,.,.,.
CCc1sc(NC(=O)CN2CCC(C(N)=O)CC2)nc1-c1ccccc1,-1.3%,i,-7.4%,i,4.5%,4.6%
CCCCNC(=O)C1C(c2ccc(OC)cc2)=Nc2ccccc2N1C(=O)Cc1cc(OC)cc(OC)c1 (stereo not given),.,?,.,i,-11.4%,-2.6%
OCCNc1nc(C2CC2)nc2c1nnn2Cc1ccccc1Cl,?,6.51µM*,-3.3%,i,?,-11.2%
O=C(N/N=C/c1cn(-c2ccccc2)nc1-c1cc2ccccc2o1)c1ccccc1Br,?,?,2.6%,?,11.6µM*,?
CCCN1CCC(=O)N(CCSc2ccc(C)cc2)CC1,-12.6%,i,1.9%,?,5.6%,0.3%
O=C(Nc1ccon1)c1ccc(OC2CCCC2)cc1,1.5%,18.4µM*,-2.6%,i,-2.2%,-0.3%
O=C(COC(=O)CSc1ccc([N+](=O)[O-])cc1)NCc1ccco1,8.3%,i,-2.9%,i,2.1%,-1.1%
COc1ccc(C(=O)Nc2cccc(C)c2)cc1S(=O)(=O)N1CCOCC1,18.4µM*,i,?,i,10.5%,23.0%
Cc1ccc(CCNC(=O)c2ccc(CS(=O)(=O)c3ccc(Br)cc3)o2)cc1,.,i,.,i,.,.
CCCNC(=S)N1CCC(C(=O)c2ccc(Cl)cc2)CC1,-0.2%,i,7.31µM*,i,-13.9%,0.1%
COc1cc(SC)ccc1C(=O)OCC(=O)N1CC(=O)Nc2ccccc21,0.5%,i,1.5%,i,-3.9%,-2.1%
COc1cc(OC)cc(-c2c(-c3ccsc3)c3cc(Br)ccc3n2C)c1,?,i,-6.1%,i,2.6%,12.7%
